This is a sample that favours compounds with a hit; in the whole collection about 12% have one here.
Sfp inh = qHTS Assay for Inhibitors of Bacillus subtilis Sfp phosphopantetheinyl transferase (PPTase); Biochemical Sfp PPTase activity, qHTS; actives 3.5% (n = 310,000); Potency, µM, inactives show largest response in the series, negative = inhibition, hits mostly inhibitors; 4'-phosphopantetheinyl transferase ffp (Bacillus subtilis), Q9F4F7;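 note: the enzyme is Sfp with the accession as filed and its product quenches rhodamine fluorescence; 0% = enzyme reaction without inhibitor and -100% = no enzyme wells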
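Sfp 15 nM + cpd, 15 min RT; start w/ rhodamine-CoA 5 uM, BHQ-2-YbbR 12.5 uM (final); 50 mM Hepes pH 7.6, 10 mM MgCl2, 0.01% NP-40, 0.01% BSA; read 525/598 nm at 0 and 30 min.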
PLK1 PBD inh = qHTS for Inhibitors of PLK1-PDB (polo-like kinase 1 - polo-box domain): Primary Screen | Potency, µM, for the others: max response, negative = inhibition, usual class: inhibitors | Serine/threonine-protein kinase PLK1 (Homo sapiens), P53350 | AID 720504, 2013 | Plk1 PBD binding of FITC phosphopeptide, fluorescence polarization | actives 2.8% (n = 360,000); note: series mostly up to about 57 µM; nearly all actives have a fitted effect of over 65% in size
RORg inh = qHTS for inhibitors of ROR gamma transcriptional activity. Nuclear receptor ROR-gamma (Mus musculus), P51450. actives 5.4% (n = 310,000). Drosophila S2 Gal4-RORgamma UAS-luciferase reporter, 20 h. AID 2551, 2010. Potency, µM (highest dose often 53.6 µM), without a hit: at the highest dose activity change, negative = inhibition, usual class: inhibitors; note: nearly all actives have a fitted effect of over 60% in size
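Schneider cells (Drosophila), stable Gal4 DBD–ROR gamma + UAS-luc; 1 hr cmpd preincubation; Cu2+ induction 700 uM final; 20 hr ambient; luminescence.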
Gal4-VP16 FLuc = VP16 counterscreen qHTS for inhibitors of ROR gamma transcriptional activity. AID 2546, 2010. Drosophila S2 Gal4-VP16 UAS-luciferase, luminescence, 20 h. actives 3.5% (n = 310,000). Potency, µM (series often up to 53.6 µM), inactives show top-dose activity, negative = inhibition, hits mostly inhibitors;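 note: Gal4-VP16 expression switched on by copper sulfate through the metallothionein promoter; nearly all actives have a fitted effect of over 50% in size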
ALDH1A1 block = qHTS Assay for Inhibitors of Aldehyde Dehydrogenase 1 (ALDH1A1); AID 1030, 2008; Aldehyde dehydrogenase 1A1 (Homo sapiens), P00352; Purified ALDH1A1, NADH fluorescence, propionaldehyde substrate; actives 7.3% (n = 220,000); Potency, µM (highest dose often 75.3 µM), without a hit: at the highest dose activity, negative = inhibition, hits mostly inhibitors; active = well fitted inhibition curve with a large enough effect, not every such curve was filed as active; inconclusive = small, poorly fitted or top-dose-only effect, or another doubt; inactive = no such curve, though single readings can be large or run the other way;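 note: plate controls were no enzyme wells and a reference inhibitor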
Target sequence (P00352 whole entry, looked up): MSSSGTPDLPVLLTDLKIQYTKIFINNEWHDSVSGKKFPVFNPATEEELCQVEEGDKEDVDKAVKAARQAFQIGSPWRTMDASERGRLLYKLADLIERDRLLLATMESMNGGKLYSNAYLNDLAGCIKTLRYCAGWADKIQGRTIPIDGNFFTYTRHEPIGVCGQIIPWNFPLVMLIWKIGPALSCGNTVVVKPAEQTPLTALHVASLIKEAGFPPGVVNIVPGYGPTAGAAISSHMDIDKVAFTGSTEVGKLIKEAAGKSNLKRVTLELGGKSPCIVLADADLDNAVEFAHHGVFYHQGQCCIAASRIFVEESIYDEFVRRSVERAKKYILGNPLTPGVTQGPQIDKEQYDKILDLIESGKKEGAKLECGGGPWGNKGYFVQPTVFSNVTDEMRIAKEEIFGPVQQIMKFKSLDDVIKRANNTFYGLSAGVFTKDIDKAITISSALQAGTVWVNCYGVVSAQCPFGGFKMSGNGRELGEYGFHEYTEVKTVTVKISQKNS
Starred values were filed as active, the others as inactive; ? = inconclusive; · = no result given; [ ] = remark or other dose. Unless noted, calls come from the whole dose curve; as a rule, active = well fitted curve in the direction sought with a large enough effect; inconclusive = small, poorly fitted or top-dose-only effect, or another doubt; inactive = no such curve, though single readings can be large; an effect the other way counts as inactive or inconclusive. Unless noted, % is set by controls: 0 for no effect and ±100 for the full control effect; potency is the fitted concentration of half-maximal effect.

SMILES	Sfp inh	PLK1 PBD inh	RORg inh	Gal4-VP16 FLuc	ALDH1A1 block
O=S1(=O)C[C@@H](O)[C@@H](Nc2ccc(Cl)cc2)C1	10%	0%	4%	-8%	11µM*
O=C(NC(=S)Nc1ccc(S(=O)(=O)N2CCCCC2)cc1)c1ccc(Cl)cc1	11%	-14%	0%	-1%	0.5µM*
CCCCOc1cccc2c(=O)n(CC(=O)Nc3ccc4c(c3)OCCO4)ccc12	·	-15%	·	·	·
O=C(c1cccnc1)N1N=C(C2CCCCC2)CC1(O)C(F)(F)F (stereo not given)	1%	-6%	-14%	0%	13µM*
CC(C)OCCCn1c(=S)[nH]c2ncccc2c1=O	-10%	-30%	8.9µM*	?	?
CC(=O)n1cc(N(C(=O)CCl)c2ccccc2)c2ccccc21	-6%	-11%	?	?	·
O=C(Nc1cccnc1)c1ccc(Cl)c(S(=O)(=O)N2CCCCC2)c1	12%	-8%	?	-8%	·
O=S(=O)(Nc1nc2ccccc2nc1Nc1cccc(S(=O)(=O)N2CCCCC2)c1)c1ccccc1	-12%	?	?	13µM*	?
CCc1cc(C(=O)c2ccc(OC)cc2)c(NC(=O)CCC(=O)O)s1	19%	-2%	?	5%	6%
CC(O)[C@@H]1NC(=O)[C@H](CCCN)NC(=O)[C@@H](Cc2c[nH]c3ccccc23)NC(=O)[C@H](Cc2ccc(O)cc2)NC(=O)[C@@H](NC(=O)[C@H](N)Cc2ccccc2)CSSC(C)(C)C(C(=O)N[C@H](C(N)=O)[C@@H](C)O)NC1=O (stereo not given in full)	23%	·	-1%	-1%	·
CC1=C(C(=O)N2CCOCC2)CC(CC(=O)NC2CCCCC2)C(=O)N1Cc1ccccc1 (stereo not given)	·	-2%	·	·	·
Clc1ccc(CO/N=C2\CCCc3nonc32)cc1	-3%	21µM*	42%	10%	2%
CC(=O)c1ccc(N2CCN(CC(=O)Nc3cc(C)on3)CC2)cc1	17%	-3%	30%	-3%	1%
Cc1cc(OCC(=O)OCC(=O)N2CCCc3ccccc32)ccc1Cl	·	-2%	·	·	·
c1ccc(COC2CCCN(Cc3nc(-c4cnccn4)no3)C2)cc1 (stereo not given)	1%	0%	16%	-5%	-1%
CN(Cc1ccccc1)S(=O)(=O)c1ccc(C(=O)Nc2nnc(C3CC3)o2)cc1	20%	-8%	0.28µM*	0.56µM*	-14%
Cc1ccc(C2C(C(N)=S)=C(N)OC3=C2C(=O)CC(C)(C)C3)cc1 (stereo not given)	3.5µM*	1%	?	?	14µM*
CO/N=C(\Cn1ncc(N2CCCC2)c(Br)c1=O)c1ccc(Cl)cc1	89µM*	-11%	20%	-1%	?
COc1ccccc1CNc1ncnc2ccc(-c3ccccc3C#N)cc12	4%	·	?	?	?
CCCCC1(c2ccc(F)cc2)NC(=O)N(CC(=O)N2CCN(C(=O)c3ccco3)CC2)C1=O (stereo not given)	7%	0%	23%	1%	·
O=C1CCC[C@@H]2CC(NCc3ccc(Cl)c(Cl)c3)C[C@@H]3CCN1[C@H]23 (stereo not given in full)	-9%	·	-8%	-7%	6%
CCOc1ccc2nc(NC(=O)CSc3nnnn3C3CCCCC3)sc2c1	23%	-14%	17%	4%	8.9µM*
CCn1c(SCC(=O)N2CCCc3ccccc32)nnc1-c1ccco1	-11%	-3%	37%	-4%	22µM*
COCCNC(=S)N/N=C/c1ccc(N2CCOCC2)cc1	-27%	6%	?	20µM*	?
O=C1C2=C(c3ccccc31)[N+](=O)C1CCCCC1N2[O-] (stereo not given)	-14%	?	-30%	0%	?
SMILES	Sfp inh	PLK1 PBD inh	RORg inh	Gal4-VP16 FLuc	ALDH1A1 block
Fc1ccc2nc(Nc3nc4cc5c(cc4s3)OCO5)sc2c1	-6%	1%	8.9µM*	?	?
NS(=O)(=O)c1ccc(CCNS(=O)(=O)c2ccccc2)cc1	4%	-5%	7%	11%	8.9µM*
COc1ccc(C[C@@H]2c3cc(OC)c(OC)cc3CC[N@+]2(C)CCC(=O)OCCCCCOC(=O)CC[N@@+]2(C)CCc3cc(OC)c(OC)cc3[C@H]2Cc2ccc(OC)c(OC)c2)cc1OC	-7%	·	16%[2.98 µM]	-3%[17 µM]	-6%[20.9 µM]
COC(=O)c1ccc(CN(C(C)=O)c2ccccc2)o1	8%	27µM*	6%	1%	20µM*
COc1ccc(NC(=O)c2cccc(Oc3ccc([N+](=O)[O-])cc3Cl)c2)cc1	5%	0%	35%	?	?
O=C1NC(=S)S/C1=C/c1ccc(N2CCOCC2)o1	?	57%	1%	?	8%
Cc1ccc(C)c2sc(NC(=O)c3ccc(N4C(=O)CCC4=O)cc3)nc12	15%	-17%	0.2µM*	-19%	?
CC[C@@H]1C(c2cccc(C)c2)=NN(c2ccc(Br)cc2)[C@H]1C(=O)N1CCOC1=O	25%	·	4%	-4%	?
C=CCNC(=S)NNc1nc(N2CCCC2)nc(N2CCCC2)n1	40µM*	-15%	2.2µM*	18µM*	·
NCCNC[C@H](O)CO	·	·	·	·	0%[13.5 µM]
Nn1cnnc1N/N=C/c1ccc(F)cc1	56µM*	-3%	?	?	·
O=C(O)c1ccccc1N/N=C\c1ccnc2ccccc12	12%	-17%	5µM*	?	?
O=C(O)c1ccccc1C(=O)Nc1ccc(S(=O)(=O)NC2CCCCC2)cc1	10%	-1%	31%	-10%	2%
CNC(=O)c1cc2cc(OC)ccc2oc1=O	12%	-2%	17%	-4%	?
O=C(N/N=C\c1cc(Br)cs1)c1ccncc1	4%	-1%	1.6µM*	2.8µM*	·
Nn1c(SCc2cccc(Br)c2)nnc1-c1cccnc1	12%	-9%	5%	-11%	·
O=[N+]([O-])c1ccccc1/C=N/Nc1nc(N2CCCC2)nc(N2CCCC2)n1	17%	-4%	13µM*	-6%	4%
CCN(C(=O)CSc1nc2n[nH]c(C)c2c(=N)n1-c1ccc(Cl)c(C)c1)c1cccc(C)c1	16%	2%	13µM*	?	·
Cc1ccc2nc(SCC(=O)c3ccc(Cl)s3)[nH]c2c1	7%	3%	33%	29%	2%
COc1ccc(NC(=O)CS(=O)(=O)c2cn(CC(=O)N3CCOCC3)c3ccccc23)cc1OC	56µM*	-24%	-27%	15%	·
CC1CCN(c2ccc3c(c2)S(=O)(=O)c2cccc(C(=O)NCc4ccc(F)cc4)c2C3=O)CC1	·	84µM*	·	·	·
O=C(/C=C/c1ccc(O)cc1)c1ccccc1	-6%	0%	?	-18%	·
O=C(N[C@H]1CCCc2ccccc21)O[C@@H]1C(=O)c2cc(Br)ccc2O[C@H]1c1ccc2c(c1)OCO2	-18%	·	0%	9%	?
